# Among all 300,000 compounds or so, about 5,200 (1.7%) were called active. The sample as a whole holds a higher share of actives than the screen did. Values without a mark were called inactive.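 Rule for the calls: active = mean replicate activation of at least 50% with a set share of replicates each reaching 50%; inconclusive = only one of those two conditions met; inactive = mean below 50% and too few replicates reaching it.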
# Assay: HSF-1 response element luciferase induction – NIH3T3-HGL cells, MG132 stress, luminescence, single point, primary screen (AID 504408);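 note: 0% = median of the neutral control wells and 100% = twice that signal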
# Details: NIH3T3-HGL HSF-1 luciferase reporter, MG132, 8 h; at 9 µM; stronger effect = higher value; 100% = twice DMSO control signal
row,SMILES,activation
1,Nc1nc(Nc2ccccc2)nc(NCCO)c1[N+](=O)[O-],12.4%
2,CS(=O)(=O)N(CC(=O)N1CCc2ccccc2C1)c1ccc(Br)cc1,-4.09%
3,CC(=O)c1ccc(NC(=O)c2ccc3c(Cl)c4c(nc3c2)CCCC4)cc1,105% (active)
4,Cc1ccc(C(=O)NC2CCCC(C)C2C)cc1S(=O)(=O)N1CCCCC1 (centres undefined),2.09%
5,Cc1ccc(S(=O)(=O)N2CCN(C(=O)c3ccccc3-c3nc4ccccc4s3)CC2)c(C)c1,-2.98%
6,CC(Sc1nn(-c2ccc(Cl)cc2)c(=S)s1)C(=O)NCC1CCCO1 (centres undefined),3.22%
7,Cc1cc(NC(=O)C(C)N2C(=O)c3ccccc3S2(=O)=O)no1 (centres undefined),-3.5%
8,O=C(NCCCN1CCCC1=O)c1ccc(S(=O)(=O)Nc2ccccc2)cc1,16.8%
9,CCCCCC(=O)N1CCN(S(=O)(=O)c2ccc3c(c2)OCCCO3)CC1,-14%
10,CC(/C=N/NC(=O)c1cc(-c2ccc3ccccc3c2)n[nH]1)=C\c1ccco1,71.5% (active)
11,O=C(NCCS(=O)(=O)NCc1ccc(Cl)cc1)c1ccccc1,8.69%
12,CC(OC(=O)c1ccc(S(=O)(=O)N2CCOCC2)cc1)c1ccccc1 (centres undefined),13.9%
13,O=C1c2cccc3cc(Br)cc(c23)C(=O)N1Nc1ccccc1,-9.54%
14,Cc1sc2ncnc(N3CCC(C(=O)NNC(=O)c4ccc(F)cc4)CC3)c2c1C,-17.9%
15,CC(Oc1cccc(Cl)c1)C(=O)Nc1ccc(S(=O)(=O)Nc2ncccn2)cc1 (centres undefined),-4.25%
16,NC1=NC(c2ccc([N+](=O)[O-])cc2)N(c2ccc(F)cc2)C(N)=N1 (centres undefined),-0.817%
17,O=C(COc1ccccc1Cl)Nc1ccccc1C(=O)NC1CC1,-14.4%
18,COc1ccccc1C(=O)NCCC(=O)NN1C(=O)NC2(CCCCC2)C1=O,-5.35%
19,O=C(/C(=C/c1cccc(Cl)c1)c1nc2ccccc2[nH]1)c1ccccc1,199% (active)
20,O=C(CSc1nnc(-c2c[nH]c3ccccc23)o1)c1ccccc1,54.2% (active)
21,COc1ccc(-c2cc(C(=O)N(C)CC(=O)Nc3ccccc3Cl)c3ccccc3n2)cc1OC,-23.1%
22,COc1ccc(C(=O)OCC(=O)Nc2ccc3[nH]c(=O)[nH]c3c2)c(OC)c1OC,29.4%
23,Cc1ccc(NC(=O)C(C)OC(=O)Cc2c[nH]c3ccccc23)cc1S(=O)(=O)N1CCOCC1 (centres undefined),13%

row,SMILES,activation
1,C/C(=N\NC(=S)Nc1ccc(C)cc1)c1cc2ccccc2o1,7.68%
2,Cc1ccc(S(=O)(=O)N(C)c2ccc(OCC(=O)OCC(=O)N(CC#N)c3ccccc3)cc2)cc1,7.96%
3,Cc1c(C(=O)OCC(=O)N2CCCC2=O)oc2ccccc12,16.8%
4,COc1ccccc1C(=O)NC(=O)COC(=O)C1CC1,16%
5,O=C(/C=C/c1ccc([N+](=O)[O-])o1)NNC(=O)c1ccc(F)cc1,71.3% (active)
6,Brc1cnc2ccccc2c1N1CCCCC1,4.42%
7,c1cnc(Nc2nc(-c3ccc4ccccc4c3)cs2)nc1,38.8%
8,COc1ccc(NC(=O)CN(C)C(=O)c2cccc(S(=O)(=O)N3CCN(c4ccccc4)CC3)c2)cc1,14.8%
9,CCOC(=O)N1CCN(C(c2cccnc2)c2ccc3cccnc3c2O)CC1 (centres undefined),67.9% (active)
10,COc1ccc(NC(=O)CN(C)C(=O)/C=C/c2cn(Cc3ccccc3)nc2-c2cccnc2)cc1,1.78%
11,Cc1ccc(S(=O)(=O)N(C)c2ccc(OCC(=O)OCc3ccc(C#N)cc3)cc2)cc1,-4.36%
12,CCS(=O)(=O)c1ccc2oc(SCC(=O)N3c4ccccc4CC3C)nc2c1 (centres undefined),-9.09%
13,CC(NC(=O)c1ccccc1F)c1cccc2ccccc12 (centres undefined),-4.26%
14,Clc1ccc2nc(CSc3ccccc3)cn2c1,70.2% (active)
15,CCN1C(=O)[C@@H]2[C@@H](c3ccc(-c4ccccc4)cc3)N3CCCC[C@@]3(C(=O)OC)[C@@H]2C1=O,16.1%
16,c1ccc2[nH]c(-c3nc4ccccc4[nH]3)nc2c1,77.8% (active)
17,Cc1nc(=O)c(-c2ccccc2)c(C)n1-c1ccc(Br)cc1,1.48%
18,CC(=O)Nc1cccc(C(=O)OCC(=O)NCc2cc(C)c(O)c(C)c2)c1,3.6%
19,Cc1csc(=O)n1CC(=O)OCC(=O)N(CC(C)C)c1c(N)n(Cc2ccccc2)c(=O)[nH]c1=O,1.95%
20,O=C(CSc1nnc(-c2c[nH]c3ccccc23)n1-c1ccc(F)cc1)NCc1ccco1,58.5% (active)
21,Cc1cc(OCC(=O)N(C)c2c(N)n(Cc3ccccc3)c(=O)[nH]c2=O)c(C(C)C)cc1Cl,-0.115%
22,S=C(c1ccc(-c2ccccc2)o1)N1CCCCC1,63.6% (active)
23,CC(C)(C)C(=O)COC(=O)c1cc(S(=O)(=O)N2CCCCC2)ccc1N1CCOCC1,-1.57%

row,SMILES,activation
1,COc1ccc(S(=O)(=O)Nc2ccc3c(c2)OCO3)cc1Cl,-5.83%
2,COC(=O)c1c(C)[nH]c(C(=O)/C=C/c2ccc(Cl)cc2)c1C,75.6% (active)
3,N#CC1(NC(=O)COC(=O)Cc2n[nH]c(=O)c3ccccc23)CCCCC1,3.96%
4,Cc1ccc(-c2csc(NC(=O)C3=COCCO3)n2)cc1C,31.4%
5,COC(=O)c1ccc(COC(=O)C2CCN(S(=O)(=O)c3c(Cl)cccc3Cl)CC2)o1,-1.35%
6,Cn1ccsc1=NC(=O)c1cc(S(=O)(=O)N2CCOCC2)ccc1Cl,0.095%
7,COC(=O)c1c(NC(=O)CSc2nncs2)sc2c1CCCCC2,17.2%
8,O=C(Nc1cccc([N+](=O)[O-])c1)Nc1ccc(Cl)cn1,-5.81%
9,O=C(CSCc1ccc(Br)cc1)Nc1ccc(S(=O)(=O)N2CCCCCC2)cc1,25.6%
10,O=C(N/N=C/c1ccc([N+](=O)[O-])o1)c1cn(-c2ccccc2)nc1-c1ccc(F)cc1,3.06%
11,Cc1ccc(S(=O)(=O)NCCSc2ccccc2)cc1[N+](=O)[O-],-0.244%
12,CCOC(=O)C(CCOc1cccc(CC)c1)C(=O)OCC,109% (active)
13,Cc1cccc(NC(=O)CSc2nc3[nH]ncc3c(=O)[nH]2)c1,7.39%
14,COc1cc(C(=O)NCC(=O)NCCSc2ccc(Br)cc2)cc(OC)c1OC,7.39%
15,Cc1csc2nc(O)c(C(=O)NCCN3CCOCC3)c(=O)n12,-6.85%
16,COc1ccc(O[C@H]2C=C[C@@H](c3ccccc3)O[C@@H]2CO/N=C/C[C@@H]2C=C[C@H](OC(C)=O)[C@@H](COC(C)=O)O2)cc1,-4.12%
17,COc1ccc(-c2cc(C(F)(F)F)nc(S(C)(=O)=O)n2)cc1OC,236% (active)
18,O=C(CSc1nnc2scc(-c3ccc(F)cc3)n12)NCc1ccco1,-1.83%
19,CCc1c(C)sc(NC(=O)c2cccs2)c1C(N)=O,39.5%
20,COc1cccc(NC(=O)CSc2nnc(-c3cccnc3)o2)c1,11.6%
21,C=CCOc1ccc(/C=C/C(=O)OCC(=O)NCC2CCCO2)cc1 (centres undefined),-21.7%
22,Cc1ccccc1N1CC(C(=O)Nc2ccc(S(=O)(=O)N3CCCC3)cc2)CC1=O (centres undefined),9.12%
23,Nc1cccnc1Sc1ccccc1,7.53%

row,SMILES,activation
1,O=C(c1ccc(Cl)cc1)c1cnc(Nc2ccccc2)s1,34.7%
2,Cc1ccc(C(=O)C(C)OC(=O)Cc2n[nH]c(=O)c3ccccc23)cc1C (centres undefined),-0.0365%
3,Cc1cccc(NC(=O)NC(=S)NC(=O)c2ccccc2)c1,13.9%
4,Cc1cc(C)c2nc(NC(=O)C3CCCO3)sc2c1 (centres undefined),61.5% (active)
5,N#Cc1c(N)n(CCOC(=O)c2ccc(Cl)cc2)c2nc3ccccc3nc12,26.8%
6,c1ccc(C[C@H]2CNCCN2CCC23CC4CC(CC(C4)C2)C3)cc1,-13.4%
7,Cc1nc(-c2ccc(Cl)cc2)sc1C(=O)CBr,75.1% (active)
8,CC(/C=N/NC(=O)c1ccncc1)=C\c1ccco1,27.6%
9,Cc1ccc(Cl)c(OCC(=O)N(C)CC(=O)Nc2ccc(N3CCOCC3)cc2)c1,1.72%
10,O=C(c1cc2ccccc2s1)N1CCN(c2ccccn2)CC1,-12%
11,CCOC(=O)N1CCN(Cc2nnc(-c3ccccc3Cl)o2)CC1,-16.1%
12,CCOC(=O)c1c(C)[nH]c(C(=O)OCC(=O)N2CCCC2=O)c1C,16.4%
13,Cc1cc(CO)nn1-c1ccc([N+](=O)[O-])cc1,-10.6%
14,Cc1ccc(NC(=O)c2cccs2)cc1S(=O)(=O)N(C)C,-11.9%
15,CCC(=O)Nc1ccc2nn(-c3ccc(F)cc3)nc2c1,63.6% (active)
16,N#Cc1ccc(C2N=C(c3ccccc3)NO2)cc1 (centres undefined),56.2% (active)
17,COc1ccc(C(C(=O)NCC2CCCO2)N(C(=O)Cn2nnc3ccccc32)c2ccc(NC(C)=O)cc2)cc1OC (centres undefined),84% (active)
18,Cc1onc(-c2c(F)cccc2Cl)c1C(=O)N(C)CC(=O)Nc1cccc(F)c1,-3.94%
19,O=c1c2ccccc2nc2n1C(CSc1ccc(Cl)cc1)CN2 (centres undefined),-13%
20,CCOC(=O)C1=C(CN2CCc3ccccc32)NC(=O)NC1c1cc(C)ccc1C (centres undefined),15.2%

# — PubChem BioAssay AID504408 (Broad Institute, 2011)
